Screening data as filed in PubChem.
The list is not random: actives were taken first. Their share in the collection is about 10%.
JMJD2A Tudor inh = qHTS Assay for Inhibitors of JMJD2A-Tudor Domain; Lysine-specific demethylase 4A (Homo sapiens), O75164; AlphaScreen JMJD2A-Tudor / H3K4me3 peptide binding; Potency, µM (highest dose often 114 µM), for the others: at the top dose activity change, negative = inhibition, hits mostly inhibitors; 4.4% of 390,000 active; AID 504339, 2011; also: potency is read from the fitted curve at half-maximal effect; % is scaled to controls: 0 for no effect and ±100 for the full control effect; nearly all actives have a fitted effect of over 50% in size
CtBP-E1A inh = qHTS Assay for Inhibitors of the CtBP/E1A Interaction | 0.49% of 340,000 active | CtBP / adenovirus E1A interaction (AlphaScreen) | AID 651724, 2012 | AlphaScreen GST-E1A/His-CtBP binding, 1536-well; stronger effect = lower value | activity change, % (no concentration beside the values); in the data active = activity change below about -65%; inconclusive = mostly about -30% to -63%; also: % is scaled to controls: 0 for no effect and ±100 for the full control effect
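Homogeneous bead-based format: GST-tagged E1A captured on glutathione donor beads, His-tagged CtBP on nickel acceptor beads; compounds precede bead addition by 2 h at 37 °C.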
Six1-Eya2 blk = qHTS Assay for Inhibitors of the Six1/Eya2 Interaction; Homeobox protein SIX1 (Homo sapiens) + Protein phosphatase EYA2 (Homo sapiens), …; AlphaScreen GST-Six1/His-Eya2 binding, biochemical; stronger effect = lower value; activity change, % (test concentration not listed); 0.56% of 360,000 active; AID 651725, 2012; in the data active = activity change below about -65%; inconclusive = mostly about -30% to -63%; also: % is scaled to controls: 0 for no effect and ±100 for the full control effect
Target sequence (O00167 whole entry, looked up): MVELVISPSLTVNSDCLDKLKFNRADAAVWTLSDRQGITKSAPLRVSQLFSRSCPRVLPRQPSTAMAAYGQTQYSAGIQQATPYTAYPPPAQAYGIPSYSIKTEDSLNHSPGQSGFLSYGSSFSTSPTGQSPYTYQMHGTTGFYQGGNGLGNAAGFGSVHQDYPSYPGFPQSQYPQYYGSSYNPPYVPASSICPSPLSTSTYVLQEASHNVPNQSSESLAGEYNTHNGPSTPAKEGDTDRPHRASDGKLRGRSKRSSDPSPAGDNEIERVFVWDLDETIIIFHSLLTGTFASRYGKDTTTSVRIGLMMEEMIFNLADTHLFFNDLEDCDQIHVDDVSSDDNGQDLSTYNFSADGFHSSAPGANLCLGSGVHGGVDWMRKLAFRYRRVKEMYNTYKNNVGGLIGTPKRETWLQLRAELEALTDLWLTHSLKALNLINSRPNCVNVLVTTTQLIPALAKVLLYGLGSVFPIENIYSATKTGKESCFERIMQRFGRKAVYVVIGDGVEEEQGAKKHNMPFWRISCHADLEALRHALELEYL
Target sequence (Q15475 whole entry, looked up): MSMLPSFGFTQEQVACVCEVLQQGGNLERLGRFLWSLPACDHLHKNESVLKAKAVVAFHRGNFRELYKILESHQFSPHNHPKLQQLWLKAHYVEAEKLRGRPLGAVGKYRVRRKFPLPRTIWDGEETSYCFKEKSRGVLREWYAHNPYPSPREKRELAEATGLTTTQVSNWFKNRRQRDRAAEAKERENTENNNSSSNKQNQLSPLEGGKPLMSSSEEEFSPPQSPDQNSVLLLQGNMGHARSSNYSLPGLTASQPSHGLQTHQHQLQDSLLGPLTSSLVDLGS
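Homogeneous AlphaScreen proximity assay pairing GST-Six1 with His-tagged Eya2 (added as 5X mix: 250 nM and 500 nM) in 50 mM Tris pH 8.0, 300 mM NaCl, 1 mM TCEP. Glutathione donor and nickel acceptor beads; 1 h, 37 °C, dark.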
HP1b chromo inh = HTS for Inhibitors of HP1-beta Chromodomain Interactions with Methylated Histone Tails; Chromobox protein homolog 1 (Homo sapiens), P83916; 0.56% of 390,000 active; AlphaScreen HP1-beta / biotin-H3K9me3 peptide binding; Potency, µM (highest dose often 114 µM), without a hit: at the highest dose activity change, negative = inhibition, most hits filed as inhibitors; also: potency is read from the fitted curve at half-maximal effect; nearly all actives have a fitted effect of over 70% in size
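Compound inhibition of the preformed complex between 50 nM HP1-beta and 50 nM biotinylated H3K9me3 peptide was read by AlphaScreen. Buffer was PBS pH 7.4 with 0.01% Tween-20. Incubations ran 30 min at room temperature, with 10 ug/mL donor/acceptor beads.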
G9a inh = qHTS Assay for Inhibitors of Histone Lysine Methyltransferase G9a | Histone-lysine N-methyltransferase EHMT2 (Homo sapiens), Q96KQ7 | G9a H3K9 monomethylation, AlphaScreen, 2 h | Potency, µM (doses to about 102 µM), inactives show at the top dose activity, negative = inhibition, most hits filed as inhibitors | 8.8% of 350,000 active | AID 504332, 2011; also: potency is read from the fitted curve at half-maximal effect; % is scaled to controls: 0 for no effect and ±100 for the full control effect; nearly all actives have a fitted effect of over 75% in size
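AlphaScreen read-out: biotin-H3K9 peptide (500 nM) methylation by 20 nM enzyme with 20 uM SAM, 2 h at room temperature after 15 min compound preincubation; anti-monomethyl H3K9 antibody plus donor/acceptor beads, 10 min dark.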
BAZ2B block = qHTS Assay for Inhibitors of BAZ2B | Bromodomain adjacent to zinc finger domain protein 2B (Homo sapiens), Q9UIF8 | AlphaScreen BAZ2B-H3K14Ac peptide displacement | Potency, µM (doses to about 114 µM), for the others: at the top dose activity change, negative = inhibition, most hits filed as inhibitors | 4.4% of 360,000 active | AID 504333, 2011; also: potency is read from the fitted curve at half-maximal effect; % is scaled to controls: 0 for no effect and ±100 for the full control effect; nearly all actives have a fitted effect of over 60% in size
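Inhibition is scored as reduced AlphaScreen emission. The BAZ2B/b-H3(5-23)K14Ac complex (50 nM each) in PBS pH 7.4, 0.01% Tween-20 meets compound (up to 110 uM) for 30 min at RT before bead addition.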
Starred values were filed as active, the others as inactive; ? = inconclusive; nt = no result shown; [ ] = remark or other dose. Unless noted, calls follow the shape of the dose curve; as a rule, active = well fitted inhibition curve with a large enough effect; inconclusive = small, poorly fitted or top-dose-only effect; inactive = no such curve, though single readings can be large or run the other way.

SMILES	JMJD2A Tudor inh	CtBP-E1A inh	Six1-Eya2 blk	HP1b chromo inh	G9a inh	BAZ2B block
O=C(CSc1ccc(Cl)cc1)Nc1nnc(-c2ccco2)o1	?	-7	?	47%	-38%	50µM*
CC(=O)C1=C(O)C(=O)N(c2ccc(Br)cc2)C1c1cccc(F)c1 (configuration not stated)	-23%	nt	0	11%	45µM*	-34%
Cn1c(-c2sc3cc(C(F)(F)F)cnc3c2-c2ccccn2)n[nH]c1=S	14µM*	-5	0	23%	6.3µM*	-16%
CN1c2ccccc2C(=O)NC1c1ccc(Cl)cc1 (configuration not stated)	-6%	nt	10	24%	45µM*	-6%
Oc1ccc(O)cc1	nt	nt	nt	nt	6µM*	nt
CN(C)c1ncc2nc(-c3ccccc3)c(=O)n(C3CC3)c2n1	nt	nt	nt	nt	6%[12.7 µM]	nt
COc1cccc(=O)c2c(C)n(C)c(C)c12	?	5	-18	-30%	16µM*	?
CCc1cc(=O)[nH]c(SCc2nc(-c3ccc(C(F)(F)F)cc3)no2)n1	3%	nt	nt	25%[57 µM]	0%[59 µM]	-1%
Cc1ccc(Nc2nc(-c3ccc(O)c(O)c3)cs2)nc1	32µM*	-28	0	?	16µM*	40µM*
O=C(CNCc1ccc(F)cc1)Nc1ccc(S(=O)(=O)N2CCOCC2)cc1	-1%	6	-1	27%	-3%	-15%
O=[N+]([O-])c1ccc(C2=NN(CCO)C(=Nc3ccc(OC(F)(F)F)cc3)SC2)cc1	?	?	-13	?	16µM*	?
COC(=O)c1ccc(N/C(C)=C/C(=O)c2ccc(C)o2)cc1	89µM*	4	8	-16%	4%[12.7 µM]	-36%
COc1ccc(NC(C)=O)cc1NC(C)C(=O)Nc1cccc2ccccc12 (configuration not stated)	-32%	7	0	19%	50µM*	-32%
O=C(NC1CCCCC1)c1cc(-c2ccccn2)nc2ccccc12	-17%	7	-2	15%	50µM*	-14%
COCC(=O)Nc1sc2c(c1C(=O)OC)CCCC2	-19%	2	2	10%	8%[59 µM]	-5%
Cc1ccc2[nH]c(=O)c(C(c3nnnn3CC3CCCO3)N3CCc4ccccc4C3)cc2c1 (configuration not stated)	-28%	-1	-2	37%	2µM*	?
Cc1cnc(CN2CCc3c([nH]c4ccccc34)C2C2CCCCC2)[nH]1 (configuration not stated)	-20%[57.1 µM]	0	-7	-6%	-3%	-18%
CCOC(=O)c1c(-c2ccc(C)cc2C)csc1NC(=O)c1ccccc1Cl	-9%	nt	nt	14%	-1%[59 µM]	-2%
C=CCNC(=O)c1ccccc1NC(=O)c1ccccc1N(C)S(C)(=O)=O	-10%	4	0	19%	50µM*	-34%
CCc1ccc(N2CC(C(=O)N/N=C/c3cc([N+](=O)[O-])ccc3O)CC2=O)cc1 (configuration not stated)	40µM*	-88*	-80*	13%	25%	50µM*
COn1c(-c2ccccc2)nc2c1CCc1c-2no[n+]1[O-]	-6%	8	6	19%	14%[59 µM]	6%
COc1cccc(CN(C)C(=O)CNC(=O)c2ccc(-c3ccccc3)cc2)c1OC	-21%	2	-3	0%	45µM*	0%
COc1ccc(CC(=O)Nc2sc3c(c2C(N)=O)CCCC3)cc1OC	-14%	-2	-4	15%	?	0%
CCCCNC(=O)c1ccccc1C(=O)NCCCC	14µM*	2	11	?	6%[59 µM]	4%
Cc1ccc(NC(=O)c2ncn[nH]2)cc1	10%	8	-3	31%	2%	50µM*
SMILES	JMJD2A Tudor inh	CtBP-E1A inh	Six1-Eya2 blk	HP1b chromo inh	G9a inh	BAZ2B block
CCN(CCCNC(=O)CCn1c(=O)[nH]c2ccccc2c1=O)c1ccccc1	-27%	-3	-4	13%	50µM*	-1%
Cc1noc(NS(=O)(=O)c2ccc(N/C=C\C(=O)c3ccncc3)cc2)c1C	6%	-28	?	28%	50µM*	1%
COc1ccc(CCNC(=O)CCCOc2ccc(Cl)cc2)cc1OC	-22%	3	-5	21%	18%	-6%
O=C(O)Cc1ccc(NS(=O)(=O)c2ccccc2Cl)cc1	-4%	9	3	20%	22µM*	?
O=C(CC1C(=O)NCCN1Cc1ccccc1C(F)(F)F)NC1CCC1 (configuration not stated)	-7%	-5	17	27%	nt	-13%
CCCCn1nnnc1C1(C)CCC(=O)N1CC(F)(F)F (configuration not stated)	nt	2	-4	nt	nt	nt
CCc1ccc(CNC(=O)C(C)n2ccc3cc(S(=O)(=O)N4CCCCCC4)ccc32)cc1 (configuration not stated)	-16%	nt	nt	3%	-9%[59 µM]	-12%
COc1cc2c(cc1/C=C/C(=O)O)OC(C)C2 (configuration not stated)	-10%	-8	2	31%	-17%	-16%
CN(CC(=O)Nc1ccccc1Cl)C1CCCCC1	20%	20	10	34%	29%	16%
Cc1c(Cl)cnc(NC(=O)COC(=O)c2cc3c(s2)CCC(C)C3)c1Cl (configuration not stated)	-18%	nt	-1	10%	35µM*	3%
O=C1CCc2cc(S(=O)(=O)N3CCN(c4ccc(F)cc4)CC3)cc3c2N1CC3	-6%	-4	9	34%	?	4%
Cc1ccc2[nH]c(C(=O)Nc3ccccc3)cc2c1	6%	nt	nt	43%	8%[59 µM]	2%
COc1cc(OC)cc(C(=O)NC(=S)N2CCCCCC2)c1	?	8	-6	10%	6%	?
O=C1OC2(CCCCC2)OC(=O)C1=CNc1ccc2c(c1)OCO2	-10%	5	1	20%	8%[59 µM]	9%
